Holding throughout (parameters): scale not given: direction of the effect not stated beside the values
Assay [1] addresses Protein translocase subunit SecA (Escherichia coli (strain K12)) (UniProt P10408). The experiment in a line: Assay to Identify E. coli SecA ATPase Inhibitors. The conditions noted are these: 30 µM. Type of assay: functional.
In assay [2] the target is T1, Ubiquitin-activating enzyme e1, putative (Leishmania donovani (strain BPK282A1)) (UniProt E9BSI1).
T1 sequence (whole entry): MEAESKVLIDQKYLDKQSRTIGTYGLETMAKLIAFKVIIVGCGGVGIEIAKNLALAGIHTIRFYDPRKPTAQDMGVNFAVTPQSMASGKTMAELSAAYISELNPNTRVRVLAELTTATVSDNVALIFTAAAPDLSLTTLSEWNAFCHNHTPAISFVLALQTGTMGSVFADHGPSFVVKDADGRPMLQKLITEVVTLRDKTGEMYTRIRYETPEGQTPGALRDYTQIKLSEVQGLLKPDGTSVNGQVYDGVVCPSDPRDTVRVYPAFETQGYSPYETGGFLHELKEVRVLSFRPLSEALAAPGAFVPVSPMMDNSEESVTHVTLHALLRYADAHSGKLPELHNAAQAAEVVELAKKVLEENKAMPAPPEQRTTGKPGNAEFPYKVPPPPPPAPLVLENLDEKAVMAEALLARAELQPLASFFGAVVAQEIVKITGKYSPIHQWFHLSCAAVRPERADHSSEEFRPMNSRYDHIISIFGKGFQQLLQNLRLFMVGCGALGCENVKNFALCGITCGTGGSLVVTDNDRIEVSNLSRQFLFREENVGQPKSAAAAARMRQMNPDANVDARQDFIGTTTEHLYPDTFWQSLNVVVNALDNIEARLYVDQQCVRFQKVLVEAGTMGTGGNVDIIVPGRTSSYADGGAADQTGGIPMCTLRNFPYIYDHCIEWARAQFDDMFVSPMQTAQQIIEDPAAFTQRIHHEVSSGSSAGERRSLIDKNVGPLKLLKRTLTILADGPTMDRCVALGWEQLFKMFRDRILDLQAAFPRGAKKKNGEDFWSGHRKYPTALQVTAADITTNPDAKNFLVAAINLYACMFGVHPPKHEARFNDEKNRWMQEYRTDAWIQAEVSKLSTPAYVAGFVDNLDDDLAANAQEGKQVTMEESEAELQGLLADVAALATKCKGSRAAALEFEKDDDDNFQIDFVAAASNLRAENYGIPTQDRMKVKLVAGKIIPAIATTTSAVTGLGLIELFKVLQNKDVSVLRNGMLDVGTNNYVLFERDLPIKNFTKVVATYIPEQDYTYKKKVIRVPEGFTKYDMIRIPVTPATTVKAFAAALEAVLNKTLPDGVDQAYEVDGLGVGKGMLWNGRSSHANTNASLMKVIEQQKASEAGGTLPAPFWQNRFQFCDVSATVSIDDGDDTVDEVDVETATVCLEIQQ
The experiment in a line: Leishmania donovani Ubiquitin Activating Enzyme (LdE1). The format is functional. To be noted: 30 µM.

In assay [3] the target is AMP-activated protein kinase, AMPK (Homo sapiens) (UniProt P54646+O43741+P54619+Q9UGJ0+Q9Y478+Q13131+Q9UGI9). Description: AMP-dependent Kinase enzyme assay. An in vitro enzyme assay that detects ADP turnover that is directly proportional to AMPK activity. This uses naive AMPK that is activated during the assay with MK-8722. The conditions noted are these: 30 µM. Type of assay: functional.

The target of assay [4] is Sialic acid-binding Ig-like lectin 9 (Homo sapiens) (UniProt Q9Y336). Description: Hs-Siglec9 ALPHAscreen SOP 20170721. To be noted: 10 µM. (Alpha assays give light when donor and acceptor beads are brought close together.)
Chain of Sialic acid-binding Ig-like lectin 9 (Homo sapiens) (Q9Y336 whole entry): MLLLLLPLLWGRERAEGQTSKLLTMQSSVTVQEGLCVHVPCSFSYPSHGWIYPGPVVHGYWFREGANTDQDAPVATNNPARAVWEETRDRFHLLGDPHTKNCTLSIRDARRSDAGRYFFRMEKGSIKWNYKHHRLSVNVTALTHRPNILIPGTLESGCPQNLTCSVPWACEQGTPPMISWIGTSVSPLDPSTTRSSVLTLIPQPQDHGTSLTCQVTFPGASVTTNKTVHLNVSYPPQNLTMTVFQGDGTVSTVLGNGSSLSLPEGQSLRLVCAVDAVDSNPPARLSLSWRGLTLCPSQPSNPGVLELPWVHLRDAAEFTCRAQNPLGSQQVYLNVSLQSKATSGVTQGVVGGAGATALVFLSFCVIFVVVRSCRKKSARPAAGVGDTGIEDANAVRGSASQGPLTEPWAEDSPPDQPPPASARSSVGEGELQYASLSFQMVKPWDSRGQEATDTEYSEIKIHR
For assay [5], the system named is Trypanosoma cruzi. Description: Trypanosoma cruzi phosphomannomutase and mannose-1-phosphate guanylyltransferase assay. Type of assay: functional. The conditions noted are these: 10 µM.
Assay [6] deals with T2, Arginase-2, mitochondrial (Homo sapiens) (UniProt P78540).
T2 sequence (whole entry): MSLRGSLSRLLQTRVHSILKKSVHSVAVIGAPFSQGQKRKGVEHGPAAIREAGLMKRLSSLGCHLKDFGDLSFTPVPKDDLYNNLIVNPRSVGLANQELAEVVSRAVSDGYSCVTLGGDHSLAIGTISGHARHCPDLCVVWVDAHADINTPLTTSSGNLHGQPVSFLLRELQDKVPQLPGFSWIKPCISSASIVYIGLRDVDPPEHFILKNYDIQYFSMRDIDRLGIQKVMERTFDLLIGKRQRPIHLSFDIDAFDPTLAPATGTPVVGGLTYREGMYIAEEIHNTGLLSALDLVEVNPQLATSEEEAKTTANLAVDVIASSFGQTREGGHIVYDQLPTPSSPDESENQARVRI
The experiment in a line: in vitro enzyme assay to detect the production of urea directly proportional to the activity of Arginase II. Note: in the data most compounds retested in dose-response had high values. The format is functional. To be noted: 33.3 µM.

The target of assay [7] is T3, Proteasome subunit beta (Trypanosoma cruzi) (UniProt O96673).
T3 sequence (whole entry): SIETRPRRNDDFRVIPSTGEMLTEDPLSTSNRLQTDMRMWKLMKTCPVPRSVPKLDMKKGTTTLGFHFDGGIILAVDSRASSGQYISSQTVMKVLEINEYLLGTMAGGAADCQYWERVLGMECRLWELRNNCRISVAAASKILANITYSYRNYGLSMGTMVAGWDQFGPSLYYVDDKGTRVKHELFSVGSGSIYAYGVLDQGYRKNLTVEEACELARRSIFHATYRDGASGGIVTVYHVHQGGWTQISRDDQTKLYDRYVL
The experiment in a line: Trypanosoma cruzi proteasome chymotrypsin-like activity (TcProtChymo) assay. Note: in the data most compounds retested in dose-response had high values. The conditions noted are these: 9.37 µM. The format is functional.

Assay [8] is filed under the species Homo sapiens. The experiment in a line: To identify inhibition of the IFN signalling (Jak-Stat) pathway via expression of an eGFP reporter gene under the control of an IFN-stimulated response element (ISRE) containing MxA promoter. Type of assay: functional. To be noted: 30 µM. For orientation: Reporter assays use an easily measured gene product as a stand-in for the process of interest.

Assay [9] addresses T4, Tyrosyl-tRNA synthetase, putative (Trypanosoma cruzi (strain CL Brener)) (UniProt Q4DSP6).
T4 sequence (whole entry): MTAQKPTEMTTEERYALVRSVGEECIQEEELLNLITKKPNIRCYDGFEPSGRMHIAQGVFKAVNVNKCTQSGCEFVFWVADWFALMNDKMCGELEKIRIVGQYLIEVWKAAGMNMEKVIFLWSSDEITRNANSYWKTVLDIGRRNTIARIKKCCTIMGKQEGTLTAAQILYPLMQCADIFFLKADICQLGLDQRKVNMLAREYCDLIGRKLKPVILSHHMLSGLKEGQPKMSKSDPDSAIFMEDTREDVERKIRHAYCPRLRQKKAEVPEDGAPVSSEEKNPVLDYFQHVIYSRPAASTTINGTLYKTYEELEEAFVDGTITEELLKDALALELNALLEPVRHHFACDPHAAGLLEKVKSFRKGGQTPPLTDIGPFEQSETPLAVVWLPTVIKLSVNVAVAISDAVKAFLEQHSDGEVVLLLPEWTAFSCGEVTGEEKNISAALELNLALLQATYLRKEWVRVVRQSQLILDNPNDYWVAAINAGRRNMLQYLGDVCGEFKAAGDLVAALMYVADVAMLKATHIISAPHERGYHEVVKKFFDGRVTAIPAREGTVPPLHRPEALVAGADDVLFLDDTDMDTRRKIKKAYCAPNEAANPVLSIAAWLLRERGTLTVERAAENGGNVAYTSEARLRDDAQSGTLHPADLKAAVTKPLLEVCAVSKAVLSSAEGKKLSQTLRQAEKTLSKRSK
Description: Trypanosoma cruzi tyrosyl tRNA synthetase (TcYRS) _High Tyrosine SOP. Note: in the data most compounds retested in dose-response had high values. The format is functional. The conditions noted are these: 30 µM.

Assay [10] has as its target T4, Tyrosyl-tRNA synthetase, putative (Trypanosoma cruzi (strain CL Brener)). Description: Trypanosoma cruzi tyrosyl tRNA synthetase (TcYRS) SOP. The conditions noted are these: 30 µM. Type of assay: functional.
Assay [11] concerns the target Chromo domain-containing protein 1 (Saccharomyces cerevisiae (strain ATCC 204508 / S288c) (Baker's yeast)) (UniProt P32657). The experiment in a line: ScCHD-1 Enzyme Inhibition Assay. Note: in the data most compounds retested in dose-response had high values. To be noted: 30 µM. Type of assay: functional.

SMILES strings stand for the structures. For some of these results: Entries with a potency or affinity are not part of this list.

Chain of Protein translocase subunit SecA (Escherichia coli (strain K12)) (P10408 whole entry): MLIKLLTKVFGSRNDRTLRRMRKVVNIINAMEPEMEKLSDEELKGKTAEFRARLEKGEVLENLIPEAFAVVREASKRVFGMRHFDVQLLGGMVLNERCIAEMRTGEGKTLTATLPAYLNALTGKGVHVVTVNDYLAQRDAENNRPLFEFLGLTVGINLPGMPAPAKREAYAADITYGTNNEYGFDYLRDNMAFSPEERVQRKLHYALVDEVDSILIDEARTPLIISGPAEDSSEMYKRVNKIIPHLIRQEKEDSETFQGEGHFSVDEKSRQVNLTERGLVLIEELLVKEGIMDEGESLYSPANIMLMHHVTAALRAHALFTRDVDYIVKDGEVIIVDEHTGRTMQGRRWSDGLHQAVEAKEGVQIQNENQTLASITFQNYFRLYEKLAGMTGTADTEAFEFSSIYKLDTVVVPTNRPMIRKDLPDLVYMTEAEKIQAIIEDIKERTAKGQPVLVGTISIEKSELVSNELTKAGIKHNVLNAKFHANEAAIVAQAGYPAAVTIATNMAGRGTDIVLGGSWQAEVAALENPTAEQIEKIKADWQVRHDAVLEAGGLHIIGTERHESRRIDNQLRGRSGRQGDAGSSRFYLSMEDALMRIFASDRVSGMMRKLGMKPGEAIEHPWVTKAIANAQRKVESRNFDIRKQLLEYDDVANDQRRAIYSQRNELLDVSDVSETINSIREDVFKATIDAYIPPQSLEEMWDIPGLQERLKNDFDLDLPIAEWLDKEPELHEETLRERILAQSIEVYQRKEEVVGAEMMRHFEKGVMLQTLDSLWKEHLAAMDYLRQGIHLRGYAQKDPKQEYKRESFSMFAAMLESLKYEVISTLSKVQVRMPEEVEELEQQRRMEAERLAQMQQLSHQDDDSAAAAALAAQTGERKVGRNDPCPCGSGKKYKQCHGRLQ
Chain of Chromo domain-containing protein 1 (Saccharomyces cerevisiae (strain ATCC 204508 / S288c) (Baker's yeast)) (P32657 whole entry, the tested form may be a part): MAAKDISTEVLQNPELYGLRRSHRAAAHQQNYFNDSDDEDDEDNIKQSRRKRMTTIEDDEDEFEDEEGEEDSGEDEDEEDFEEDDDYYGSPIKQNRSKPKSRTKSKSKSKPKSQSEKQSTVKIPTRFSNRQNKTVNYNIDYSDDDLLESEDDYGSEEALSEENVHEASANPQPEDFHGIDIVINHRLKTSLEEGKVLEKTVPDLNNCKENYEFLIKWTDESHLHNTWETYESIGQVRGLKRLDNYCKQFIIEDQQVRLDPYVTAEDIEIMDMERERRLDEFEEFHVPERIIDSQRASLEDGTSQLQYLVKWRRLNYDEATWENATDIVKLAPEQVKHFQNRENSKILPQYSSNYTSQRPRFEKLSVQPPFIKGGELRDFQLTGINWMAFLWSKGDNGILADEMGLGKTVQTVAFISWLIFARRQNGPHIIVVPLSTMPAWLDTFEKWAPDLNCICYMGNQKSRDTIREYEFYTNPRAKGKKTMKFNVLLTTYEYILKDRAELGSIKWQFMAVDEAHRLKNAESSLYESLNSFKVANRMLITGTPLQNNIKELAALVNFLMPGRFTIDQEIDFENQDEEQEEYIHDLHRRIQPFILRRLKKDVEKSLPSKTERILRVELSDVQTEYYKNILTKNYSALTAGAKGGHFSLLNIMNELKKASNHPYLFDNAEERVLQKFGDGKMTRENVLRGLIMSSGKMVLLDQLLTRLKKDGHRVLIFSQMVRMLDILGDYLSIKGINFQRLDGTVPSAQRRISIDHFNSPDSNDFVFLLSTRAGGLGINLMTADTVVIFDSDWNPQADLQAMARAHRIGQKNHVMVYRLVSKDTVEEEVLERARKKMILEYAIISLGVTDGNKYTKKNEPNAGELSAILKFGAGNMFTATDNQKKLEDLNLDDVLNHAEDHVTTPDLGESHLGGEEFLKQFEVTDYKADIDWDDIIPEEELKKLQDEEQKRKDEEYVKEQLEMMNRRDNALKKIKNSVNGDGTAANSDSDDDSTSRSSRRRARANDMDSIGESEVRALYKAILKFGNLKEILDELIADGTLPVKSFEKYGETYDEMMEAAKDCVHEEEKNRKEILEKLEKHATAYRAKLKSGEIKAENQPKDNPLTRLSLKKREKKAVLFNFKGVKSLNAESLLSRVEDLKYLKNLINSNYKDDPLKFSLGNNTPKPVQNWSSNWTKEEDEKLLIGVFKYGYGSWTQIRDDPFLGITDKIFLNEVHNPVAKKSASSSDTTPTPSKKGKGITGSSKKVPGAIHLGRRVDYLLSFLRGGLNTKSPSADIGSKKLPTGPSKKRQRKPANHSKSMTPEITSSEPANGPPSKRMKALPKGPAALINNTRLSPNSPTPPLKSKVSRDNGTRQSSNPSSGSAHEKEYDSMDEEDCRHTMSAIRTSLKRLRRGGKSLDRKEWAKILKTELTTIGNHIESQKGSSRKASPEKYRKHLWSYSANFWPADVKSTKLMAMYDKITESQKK

On to `COCCn1c2c(ccc1=O)CC(NS(C)(=O)=O)CC2` (stereo unspecified), for which the Percent Effect in [1] is -3.49%; in [2], 13.3%; in [3], -2.12%; in [4], -9.48%; in assay [5] it was -7.68%; in assay [6] it was -1.63%. The Percent Effect is -1.15% in [7]; 10.7% in assay [8]; 0% in assay [9]; 3.85% in [10]; -4.29% in [11].
Regarding `CC(=O)N(C)c1nc(CN2CCOC(Cn3cccn3)C2)cs1` (stereo unspecified), the Percent Effect in assay [1] is 1.46%; in [2] it was 8.11%; in assay [3] it was -1.27%; in [4] it was 15.7%; in assay [5] it was 3.09%; in [6] it was 17.1%. The Percent Effect in assay [7] is 15.9%; in [8] it was 10.3%; in assay [9], 4.76%; in assay [10], 12.2%; in assay [11] it was -5.18%.
Turning to `CC(NC(=O)COc1nc(C(C)(C)C)no1)c1ccco1` (stereo unspecified), the Percent Effect in assay [1] is -6.83%; in assay [2], 2.7%; in assay [3], 5.6%; in assay [4], 2.63%; in assay [5], 4.25%; in assay [6] it was 2.86%. Also, the Percent Effect was 3.45% in assay [7]; -3.88% in assay [8]; 4.76% in [9]; 9.76% in assay [10]; -1.56% in assay [11].
As to `O=C(NCc1cccnc1)C1CC(=O)N(CC2CC2)C1` (stereo unspecified), the Percent Effect in assay [1] is -5.33%; in assay [2] it was 15.6%; in [3] it was -0.688%; in [4] it was -14.6%; in assay [5], 6.37%; in assay [6], -1.05%. In addition, the Percent Effect in assay [7] was 17.7%; in [8] it was 4.16%; in assay [9], 4.76%; in assay [10], 21.2%; in assay [11], -21.7%.
As to `O=C(NC[C@H]1OC[C@@H]2CCN(C(=O)c3ccco3)C[C@@H]21)C1CC1`, the Percent Effect was -4.23% in assay [1]; 2.7% in [2]; 1.41% in [3]; -2.71% in assay [4]; -3.81% in assay [5]; 5.21% in [6]. Moreover, the Percent Effect was 10.6% in [7]; -3.1% in assay [8]; 2.15% in [9]; 11.1% in assay [10]; -4.6% in assay [11].
`Cc1ncccc1OC1(C(=O)NCCCN2CCOCC2)CCNCC1`: the Percent Effect is -0.6% in assay [1]; 5.41% in assay [2]; -5.62% in [3]; -0.0436% in assay [4]; -5.02% in assay [5]; 1.43% in assay [6]. The Percent Effect in assay [7] was 11.2%; in [8], 11%; in assay [9], 6.88%; in assay [10], 9.76%; in [11], -2.8%.
Turning to `Cc1nn(C)c(Cl)c1C1CCCN1C(=O)c1ccc2nncn2c1` (stereo unspecified), the Percent Effect is -3.02% in assay [1]; 0% in assay [2]; 2.19% in assay [3]; -4.7% in [4]; -4.25% in [5]; 0% in [6]. The Percent Effect was 3.6% in assay [7]; -2.92% in assay [8]; -4.43% in assay [9]; -6.17% in assay [10]; -0.833% in assay [11].
As to `Cc1ccc(C)c(OCCN2CCC(N3CCNC3=O)CC2)c1`, the Percent Effect is -3.83% in [1]; 10.8% in assay [2]; -16.9% in assay [3]; 6.39% in assay [4]; -2.69% in [5]; 2.03% in assay [6]. For the same molecule, the Percent Effect in assay [7] was 1.62%; in assay [8], 6.79%; in [9] it was 4.95%; in assay [10], 13.4%; in [11] it was -0.537%.
For the molecule `O=C(c1cccc(=O)[nH]1)N(Cc1ccsc1)CC1CCCO1` (stereo unspecified), the Percent Effect in [1] was -0.641%; in assay [2], 10.8%; in assay [3], -7.24%; in [4] it was 6.17%; in [5], -0.386%; in [6] it was 2.86%. Further, the Percent Effect in assay [7] is 12.8%; in [8] it was 11.3%; in [9], 7.94%; in assay [10] it was 17.1%; in assay [11], -1.82%.
On to `CC(C)NC(=O)N1CCC2(CC(C(=O)NCc3cccnc3)=NO2)C1` (stereo unspecified), for which the Percent Effect in assay [1] is -0.964%; in assay [2], 2.67%; in assay [3], 4.37%; in assay [4], 10.3%; in assay [5] it was -5.99%; in assay [6], -2.69%. For the same molecule, the Percent Effect in assay [7] is 8.89%; in assay [8], 8.43%; in assay [9] it was -3.12%; in assay [10] it was 0%; in [11], 1.61%.
Regarding `COc1ccccc1CC(=O)NCc1c(C)nc2cc(=O)[nH]n2c1C`, the Percent Effect in assay [1] is -2.98%; in [2] it was 0%; in assay [3], -13.8%; in assay [4] it was 9.27%; in [5] it was 3.01%; in assay [6], 1.53%. Further, the Percent Effect in [7] is 8.02%; in assay [8] it was 7.43%; in [9] it was 4.41%; in [10], 7.32%; in assay [11] it was -7.8%.

These data come from ChEMBL document CHEMBL3988442, “University of Dundee, Small-Polar-MMV Screening Library” (2021).
